Assay outcomes deposited in PubChem BioAssay by National Center for Advancing Translational Sciences (NCATS).
Sampled rows, rich in hits. Any-hit rate of the full collection: about 4.6%.
VACV Venus inh: qHTS for Stage-Specific Inhibitors of Vaccinia Orthopoxvirus: Venus Reporter Primary qHTS; Vaccinia virus Venus reporter expression, fluorescence; Potency, µM (doses to about 36.5 µM), without a hit: top-dose activity change, negative = inhibition, hits mostly inhibitors; 330,000 compounds, 0.46% hits; AID 720580, 2013; calls by dose curve; tested in A549 cells; also: nearly all actives have a fitted effect of over 30% in size
HCV inhibitor: qHTS Assay for Inhibitors of Hepatitis C Virus (HCV). AID 651820, 2012. Huh7.5.1 HCVcc-Cre infection, luciferase reporter, 44 h. 340,000 compounds, 3.4% hits. Potency, µM (highest dose often 41.8 µM), without a hit: top-dose activity change, negative = inhibition, usual class: inhibitors; active = well fitted inhibition curve with a large enough effect; inconclusive = small, poorly fitted or top-dose-only effect, or another doubt; inactive = no such curve, though single readings can be large or run the other way
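Infectious HCVcc-Cre (~0.5 moi) was added to cells just after compound, with cells seeded 4 h earlier at 1,000 per well. Luciferase activity after 44 h culture reported infection; substrate was incubated 15 min at room temperature before reading.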
VACV mCherry inh: qHTS for Stage-Specific Inhibitors of Vaccinia Orthopoxvirus: mCherry Reporter Primary qHTS. Vaccinia virus mCherry reporter infection, fluorescence. 310,000 compounds, 0.63% hits. AID 720579, 2013. Potency, µM (doses to about 36.5 µM), for the others: at the highest dose activity change, negative = inhibition, most hits filed as inhibitors; calls by dose curve; tested in A549 cells; also: nearly all actives have a fitted effect of over 35% in size
Marburg entry inh: qHTS for inhibitors of binding or entry into cells for Marburg Virus. Marburg virus pseudotyped entry inhibition, cell reporter. Potency, µM (top dose mostly 37.8 µM), for inactives: at the top dose activity change, negative = inhibition, actives largely listed as inhibitors. 300,000 compounds, 1.8% hits. AID 540276, 2011; calls by dose curve; tested in HEK293 cells
Lassa entry inh: qHTS for Inhibitors of binding or entry into cells for Lassa Virus; Lassa virus pseudotype entry inhibition, cell reporter; 300,000 compounds, 1.2% hits; Potency, µM (top dose mostly 37.9 µM), without a hit: at the highest dose activity change, negative = inhibition, most hits filed as inhibitors; calls by dose curve; tested in HEK293 cells; also: nearly all actives have a fitted effect of over 50% in size
Active calls of the source: *; i = inactive; ? = inconclusive; nt = not tested or not shown; ! = not active in a repeat; [ ] = dose if it differs, or a comment. % is scaled to controls: 0 for no effect and ±100 for the full control effect; potency is read from the fitted curve at half-maximal effect.

SMILES	VACV Venus inh	HCV inhibitor	VACV mCherry inh	Marburg entry inh	Lassa entry inh
Cc1ccc(NC(=O)CCCn2c3ccccc3c(=O)c3cc(C)ccc32)c(Br)c1	-15%[7.34 µM]	nt	-9%[7.34 µM]	nt	2.8µM*
Cc1ccsc1C(=O)N(Cc1cc2cc3c(cc2nc1N1CCOCC1)CCC3)CC1CCCO1 (stereo not drawn)	11%	nt	-4%	nt	nt
CN(c1ccccc1)S(=O)(=O)c1cccc(NC(=O)c2cncc(Br)c2)c1	-27%	?	i	nt	nt
C=C1C(O)[C@@H]2O[C@]3(CC[C@H](/C=C/C(C)[C@@H]4CC(C)=CC5(O[C@H](C[C@@](C)(O)CO)CCC5O)O4)O3)CC[C@H]2O[C@@H]1C(O)CC(C)[C@H]1OC2(CCCCO2)CCC1C (stereo partly drawn)	10µM*	1.4µM*	?	nt	nt
O=C(CN1C(=O)c2ccccc2S1(=O)=O)c1ccc(F)c(F)c1	0%	11%	i	10µM*	?
Cc1[nH]n(-c2ccccc2)c(=O)c1C=Nc1cccc2cccnc12	?	3.5µM*	13µM*	8.9µM*	?
Cc1ccc(Cl)cc1N(CC(=O)N1CCOCC1)S(C)(=O)=O	nt	2%	nt	nt	nt
CCOc1cc(C=O)cc(N=Nc2cccc([N+](=O)[O-])c2)c1O	-5%	15%	-8%	1%[46.1 µM]	-1%[46.1 µM]
CO[C@H]1[C@H](NC(=O)c2ccsc2)c2ccccc2C12CCN(Cc1cccn1-c1ccccn1)CC2	1%	nt	-7%	nt	nt
CN(C1CCCCC1)S(=O)(=O)c1ccc(NC(=O)C2CCCCC2)cc1	nt	14µM*	nt	?	?
Cc1c(C(=O)Nc2ccc(-c3nnc4n3CCCCC4)cc2)oc2ccc(Br)cc12	-17%	11µM*	-4%	?	?
C[N+]1(CC(=O)c2ccc(I)cc2)CCCc2ccccc21 (stereo not drawn)	-26%	nt	-13%	nt	nt
O=C(CN1Cc2ccccc2OC(c2ccccc2)C1)NCc1cccnc1 (stereo not drawn)	-5%	nt	-11%	nt	nt
COc1ccc(CN(C)C(=O)Cn2cnc3c(SC)nc(N)nc32)cc1OC	-12%	4.5µM*	i	nt	nt
COC(=O)c1ccc(NC(=O)CSc2nc3ccc(N4C(=O)C5C6C=CC(C6)C5C4=O)cc3s2)cc1 (stereo not drawn)	7.1µM*	11µM*	?	?	?
CC(C)C[C@H](CO)N(Cc1ccccc1)S(=O)(=O)N(Cc1ccccc1)[C@@H](CO)CC(C)C	?	?	14µM*!	nt	nt
O=C(COC(=O)c1c2c(nc3ccccc13)/C(=C/c1ccco1)CC2)NC1CCCC1	-8%	?	?	?	13µM*
Nc1[nH]nc2nc(NCc3ccccc3)c3c(c12)CCN(Cc1ccccc1)C3	0%	-23%	-19%	?	13µM*
Cc1noc(C)c1COc1cccc(C(=O)Nc2ccc(Br)cc2F)c1	?	2.8µM*	?	?	?
CS(=O)(=O)Nc1ccccc1C(=O)Nc1cc(Cl)cc(Cl)c1	11µM*	?	7.9µM*	?	?
Cc1ccc(-c2nc(CNC(=O)NC3CCCCC3)c(C)o2)cc1	4%	nt	-13%	nt	?
Cc1ccc(S(=O)(=O)N2CCN(c3nc(-n4ccnc4)nc4ccccc34)CC2)cc1	-17%	nt	i	nt	nt
Cc1ccc(CS(=O)(=O)Cc2ccc(C(=O)NCCc3ccc(Cl)cc3)o2)cc1	-3%	nt	-20%	nt	-5%[46.1 µM]
CCOc1ccc(/C=C/C(=O)OCC(=O)NCCc2ccc(OCC)c(OCC)c2)cc1OC	-11%	7.9µM*	-11%	0%	1%
S=C(NCc1ccc(Cl)cc1Cl)NC1CCCCC1	?	?	?	?	8.9µM*
SMILES	VACV Venus inh	HCV inhibitor	VACV mCherry inh	Marburg entry inh	Lassa entry inh
CN(CC1COCCO1)C(=O)c1cnn(-c2ncc3c(n2)-c2ccccc2CC3)c1C1CC1 (stereo not drawn)	-28%	nt	?	nt	nt
Nc1c(C(=O)NCCC2=CCCCC2)sc2ccc(S(=O)(=O)N3CCCCC3)cc12	nt	-30%	nt	?	?
Cc1cccc(C)c1OCc1cc(C(=O)N2CCN(c3ccccc3)CC2C)no1 (stereo not drawn)	-13%	nt	i	13µM*	?
COc1ccc(NC(=O)C2CCN(c3nc(-c4ccc(OC)cc4)no3)CC2)cc1	-10%	?	-8%	nt	nt
Cc1cc([N+](=O)[O-])nn1Cc1ccc(C(=O)N/N=C/c2ccc(O)cc2O)cc1	?	?	?	7.3µM*	3.5µM*
O=C(NCC1OCCc2ccccc21)c1ccc(NC(=O)c2ccc(Cl)cc2)cc1 (stereo not drawn)	?	4.5µM*	?	-18%	?
Cc1onc(-c2ccccc2)c1C(=O)c1c[nH]c(C(=O)NCc2ccccn2)c1	-19%	10µM*	-5%	28%[46.1 µM]	?
COc1ccc(CCC(=O)N/N=C/c2ccc3c(c2)OCO3)cc1	-14%	16%	-21%	8%	0.1µM*
COc1ccc(CCNS(=O)(=O)c2ccc(N3CCCCS3(=O)=O)cc2)cc1	-11%	nt	-15%	nt	?
Oc1cccc(Nc2c3ccccc3nc3ccccc23)c1	10µM*	?	?	nt	nt
COc1ccc(S(=O)(=O)n2nc(-n3c(C)ccc3C)c3c(F)cccc32)cc1OC	-18%	?	-20%	8.9µM*	?
CCN1CCCC1CNC(=O)c1ccc2c(c1)NC(=O)/C(=C\c1ccc(C)cc1)S2 (stereo not drawn)	nt	6.3µM*	nt	nt	nt
CCC1CN(C(=O)N2CCC(C(=O)NCc3cccc(C)c3)CC2)c2ccccc2O1 (stereo not drawn)	-14%	nt	-1%	nt	-6%[46.1 µM]
Cc1cccc(N2CCN(C(=O)CSCc3c(C)noc3C)CC2)c1C	-25%	4µM*	-13%	?	?
COc1ccc(COc2cc(-c3cccc(OC)c3)nc3ccc(NC(=O)c4cccnc4)cc23)cc1	-29%	?	-2%	-21%	15µM*
CCn1c(COc2ccc(C)cc2)nnc1SCc1nc2ccccc2[nH]1	nt	14µM*	nt	?	-14%
CC12C=C(C=Cc3ccc(Br)cc3)C(C)(C1)[C@H](c1ccc(Br)cc1)CC2=O (stereo partly drawn)	nt	nt	nt	-26%[14.2 µM]	?
CC(C)OC(=O)c1cc(NC(=S)Nc2ccc([N+](=O)[O-])cc2)cc(C(=O)OC(C)C)c1	-17%	?	-8%	14µM*	?
CCOC(=O)c1c(NC(=O)CSc2nnc(-c3ccccc3)n2CC)sc(C(C)=O)c1C	-14%	?	-16%	?	-10%
CCN(CC)S(=O)(=O)c1cc(C(=O)Nc2nncs2)c(Cl)cc1Cl	nt	10µM*	nt	4%	7%
COc1ccc(-c2nc(-c3cccnc3)no2)cc1	-8%	-10%	-2%	nt	nt
CCCCC(=O)Nc1cccc(NC(=O)c2cccc(Br)c2)c1	nt	11µM*	nt	nt	nt
COc1ccccc1NC(=O)CN1CCCCCC1	-11%	14%	i	-5%[46.1 µM]	-15%
CCc1noc(C)c1C(=O)Nc1nc(-c2ccc(Cl)cc2Cl)cs1	-29%	10µM*	?	?	-10%
